# Screening data as filed in PubChem BioAssay.
# Only some compounds are listed: those with a hit (about 2.3% of all), similar ones and a draw of the others.
# Rtt109 HAT inh = inhibitors of C. albicans Rtt109/Vps75 HAT, primary screen, biochemical, ThioGlo CoA-SH fluorescence, plate reader. purified Rtt109/Vps75, 4 h. inhibition, % at 34.9 µM. actives 0.16% (n = 330,000). AID 540336, 2011;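 active means inhibition of at least 50% in every replicate; inconclusive means best replicate reaches 50% inhibition but some replicates fall short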
# Target sequence (Q5AAJ8 whole entry, looked up): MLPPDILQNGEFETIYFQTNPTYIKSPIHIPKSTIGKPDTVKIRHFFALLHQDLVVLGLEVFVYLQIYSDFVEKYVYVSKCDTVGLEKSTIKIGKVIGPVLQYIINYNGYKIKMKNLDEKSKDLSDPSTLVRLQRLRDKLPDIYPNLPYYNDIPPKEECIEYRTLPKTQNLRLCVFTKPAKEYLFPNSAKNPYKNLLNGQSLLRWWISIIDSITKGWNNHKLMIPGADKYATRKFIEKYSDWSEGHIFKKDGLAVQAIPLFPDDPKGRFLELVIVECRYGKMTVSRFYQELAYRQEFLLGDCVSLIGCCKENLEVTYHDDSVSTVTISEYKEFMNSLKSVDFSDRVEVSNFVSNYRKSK
# ERp5 block = inhibitors of ERp5-driven insulin aggregation, primary screen, biochemical, turbidity, absorbance 650 nm, single point; Protein disulfide-isomerase A6 (Homo sapiens), Q15084; 90 min; inhibition, % at 9.99 µM; actives 0.05% (n = 350,000);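 active means mean replicate inhibition above about 25%, with every replicate also reaching it, limit read from the data, passing the limit was not always enough; inconclusive means only one of those two criteria met; inactive means neither criterion met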
# PDI inh = inhibitors of human PDI, primary screen, biochemical, turbidity, single point, plate reader; AID 588391, 2011; Protein disulfide-isomerase (Homo sapiens), P07237; inhibition, % at 10 µM; PDI insulin aggregation turbidity, A650, 90 min; actives 0.052% (n = 350,000);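 active means mean inhibition across replicates of 30% or more, whatever share of single replicates reach that level; inconclusive means mean inhibition below 30% while every single replicate reaches 30%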
# SIRT5 block = SIRT5 desuccinylase inhibitors, primary screen, biochemical, fluorescence imaging, single point, set 5; inhibition, % at 15 µM; actives 1.1% (n = 330,000); AID 652115, 2013; NAD-dependent protein deacylase sirtuin-5, mitochondrial (Homo sapiens), Q9NXA8; Purified SirT5, succinyl-peptide AMC, trypsin-coupled fluorescence; in the data active means inhibition above about 15%; inconclusive means no clear call, values can overlap the other calls
# DENV2 CPE rescue = inhibitors of DENV2 cytopathic effect, primary screen, cell-based, plate reader, single concentration; CPE inhibition, % at 9.99 µM; DENV2-infected cells, cytopathic effect rescue; actives 1.7% (n = 350,000); in the data active means CPE inhibition above about 20%, passing the limit was not always enough; inconclusive means no clear call, values can overlap the other calls; tested in BHK-21 cells;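 further: 0% = median of neutral control wells and 100% = median of positive control wells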
# Active calls of the source: *; ? = inconclusive; . = no result given.
SMILES,Rtt109 HAT inh,ERp5 block,PDI inh,SIRT5 block,DENV2 CPE rescue
Cc1noc(C)c1S(=O)(=O)Nc1ccc2c(c1)C(=O)N([C@H](C)CO)C[C@H](C)[C@@H](CN(C)S(=O)(=O)c1ccc(Cl)cc1)O2,.,4,.,1,-6
CN(C)CCCNc1oc(-c2ccc(Cl)cc2)nc1S(=O)(=O)c1ccccc1,9,0,-6,-1,39*
OC[C@H]1[C@@H](c2ccc(-c3cccc(F)c3)cc2)[C@H]2CN(CCC(F)(F)F)CCCCN21,.,3,.,24*,13
CCC(=O)N1[C@@H]2Cn3c(ccc(/C=C/c4ccccc4)c3=O)[C@H]1[C@@H](C(=O)N(C)C)[C@@H]2CO,.,4,.,-135,1
CCCCOP(=O)(c1ccc(N(C)C)cc1)C(Nc1ccccc1)c1ccccc1 (stereo not given),28,0,-7,1,9
CN(C)CC(=O)Nc1ccc2c(c1)[C@@H]1C[C@H](CC(=O)NCc3ccccc3)O[C@H](CO)[C@@H]1O2,.,-2,.,-3,-6
CCCC(=O)Nc1ccc2c(c1)C(=O)N(C)[C@H]1CC[C@H](CC(=O)Nc3ccccc3F)O[C@@H]1CO2,.,.,.,.,-6
C[C@H](CO)N1C[C@H](C)[C@@H](CN(C)Cc2ccccc2)Oc2ccc(NC(=O)C3CCCCC3)cc2CC1=O,.,8,.,0,38*
COc1ccc(NC(=O)N(C)C[C@H]2Oc3c(cccc3N(C)C)C(=O)N([C@H](C)CO)C[C@H]2C)cc1,.,-1,.,0,-3
C[C@@H]1CN([C@@H](C)CO)C(=O)c2cc(C#CC3CCCCC3)cnc2O[C@@H]1CN(C)S(=O)(=O)c1cccc(F)c1,.,-5,.,18*,0
COCCn1c(C(=O)N2CCCC2)cc2c1C[C@H]1CN(C(=O)c3ccccc3)[C@@](Cc3ccc(F)cc3)(C(=O)OC)[C@@H]21,.,3,.,.,64*
CCNC(=O)C1(C)CCN(Cc2noc(-c3c(C)noc3C)n2)C1 (stereo not given),.,-8,9,-3,45*
CC(=O)Nc1ccc2c(c1)C(=O)N(C)[C@@H]1CC[C@H](CC(=O)NCc3ccc(Cl)cc3)O[C@H]1CO2,.,2,.,5,.
COc1ccc(NS(=O)(=O)c2ccc(Oc3cccc(C(=O)O)c3)cc2)cc1,-5,2,3,0,-6
COc1ccc(C)cc1NC(=O)c1cccc(C(=O)Nc2cc(C)ccc2OC)c1,2,3,-2,16*,-2
CCCNC(=O)C[C@H]1C[C@H]2c3cc(NC(=O)CN(C)C)ccc3O[C@H]2[C@H](CO)O1,.,.,.,.,-4
O=S(=O)(c1ccccc1)N1CC[C@H]2[C@H](CO)Nc3ccc(C#Cc4cccc(F)c4)cc3[C@H]21,.,.,.,-2,30*
COc1ccc(-c2nc3ccc(C)cn3c2Cc2cccc(F)c2)cc1OC,.,2,.,-7,33*
C[C@H](CO)N1C[C@H](C)[C@@H](CN(C)S(=O)(=O)c2ccc(F)cc2)OCc2ccccc2-c2c(n(C)c3ccccc23)C1=O,.,-4,.,-3,-6
CC(=O)c1c(C)[nH]c(C(=O)NNC(=O)c2ccc(C)cc2)c1C,-5,2,6,10,-3
O=C([C@H]1[C@H](CO)[C@H]2Cn3c(cccc3=O)[C@@H]1N2Cc1ccccc1)N1CCCCC1,.,2,.,-1,0
CC(C)CC#Cc1ccc2c(c1)O[C@H](CN(C)Cc1cccc(F)c1)[C@@H](C)CN([C@@H](C)CO)S2(=O)=O,.,-6,.,-2,8
CSc1ccc(C=NNc2ccc(S(=O)(=O)Nc3ccccc3C(=O)O)cc2[N+](=O)[O-])cc1,3,2,11,1,3
CC(C)CC#Cc1ccc2c(c1)O[C@H](CN(C)C(=O)c1ccccc1)[C@@H](C)CN([C@@H](C)CO)S2(=O)=O,.,5,.,8,-4
CN[C@H]1C[C@H]2c3[nH]c4ccccc4c3CCN2C(=O)[C@H]1[C@H](C)O,.,6,-9,-11,24*
SMILES,Rtt109 HAT inh,ERp5 block,PDI inh,SIRT5 block,DENV2 CPE rescue
C[C@H]1CN([C@@H](C)CO)C(=O)Cc2cc(NS(=O)(=O)c3cn(C)cn3)ccc2O[C@H]1CN(C)Cc1ccc(C(=O)Nc2ccccc2N)cc1,.,2,.,-1,-8
O=S(=O)(O)c1cccc2c(N=Nc3ccc(O)c4ncccc34)cccc12,3,2,13,34*,.
CCC1=C2CC[C@H]3C(=O)N(C)C(=O)[C@H]3[C@H]2[C@@]2(Cc3ccccc3)C(=NCCOC)OC(=O)N2C1=O,-1,-3,3,0,40*
O=C(O)CC1(O)C(=O)N(Cc2ccccc2)c2ccccc21 (stereo not given),1,-5,2,2,12
COc1ccc(NC(=O)Nc2ccc3c(c2)C(=O)N([C@@H](C)CO)C[C@H](C)[C@H](CN(C)Cc2ccc(C(=O)O)cc2)OCCCC[C@H](C)O3)cc1,.,5,.,2,80*
CCOC(=O)c1ccc(N=c2scc(C)n2CC)cc1,-5,0,-2,1,-7
COc1cc(CNC(=O)Nc2nc(C(N)c3ccccc3)cs2)cc(OC)c1OC (stereo not given),.,2,1,21*,7
C[C@@H]1CN([C@@H](C)CO)C(=O)Cc2cc(NC(=O)Nc3ccc(C(F)(F)F)cc3)ccc2O[C@@H]1CN(C)Cc1ccc(C(=O)Nc2ccccc2N)cc1,.,-8,.,-1,4
CC1(C(=O)NCc2cccc(C(F)(F)F)c2)CCN1Cc1ccc(-c2ccccc2)o1 (stereo not given),.,1,6,0,1
Cc1ccc(S(=O)(=O)N2CCCCC2)cc1NC(=O)CCOc1ccccc1,2,18,-6,-5,72*
COc1ccc(S(=O)(=O)Nc2ccc3c(c2)CC(=O)N([C@@H](C)CO)C[C@H](C)[C@@H](CN(C)C(=O)NC2CCCCC2)O3)cc1,.,-8,.,0,-3
COc1ccc(NC(=O)N(C)C[C@@H]2Oc3ccc(NS(=O)(=O)c4cn(C)cn4)cc3CC(=O)N([C@@H](C)CO)C[C@H]2C)cc1,.,0,.,5,?
CC1CCCC(NC(=O)C2N(CCCN3CCCC3)C(=O)C3C(C(=O)Nc4ccc(Cl)cc4)C4C=CC32O4)C1C (stereo not given),4,4,-2,1,10
CCNC(=O)C[C@H]1CC[C@H](NC(=O)C2CCC2)[C@H](CO)O1,.,-2,.,-1,1
C[C@H](CO)N1C[C@H](C)[C@H](CN(C)C(=O)CCCN(C)C)OCCCC[C@H](C)Oc2ccc(NC(=O)Nc3ccc(F)cc3)cc2C1=O,.,1,.,-5,-9
Cc1ccc(S(=O)(=O)N2CC[C@H]3[C@H](CO)Nc4ccc(-c5ccccc5F)cc4[C@H]32)cc1,.,2,.,5,18
CN(C)c1ccc(-c2cc3ccccc3c(=O)o2)cc1,5,-3,4,.,114*
COc1ccc(NC(=O)N(C)C[C@@H]2Oc3ncc(C#CCN(C)C)cc3C(=O)N([C@@H](C)CO)C[C@@H]2C)cc1,.,-3,.,-4,4
C[C@H](O)C#Cc1cnc2c(c1)C(=O)N([C@@H](C)CO)C[C@H](C)[C@H](CN(C)CC1CCCCC1)O2,.,32*,.,-2,3
